# Assay results published in article PMC7862700, “An all-to-all approach to the identification of sequence-specific readers for epigenetic DNA modifications on cytosine”.
# Columns and labels:
# Experiment in all cases: DAPPL (digital affinity profiling via proximity ligation, sequencing); 10 mM Tris-HCl pH 7.5, 50 mM NaCl, 1 mM DTT, 4% glycerol, room temperature, 30 min; GST-TFs on glutathione beads, 16-mer random dsDNA library, 0.1% formaldehyde crosslink after washing; high values mean tight binding
# FLI1 = molecular target: T1, FLI1 (Homo sapiens, UniProt Q01543 1-452); details: protein: recombinant; tags: N-terminal GST; dsDNA, one strand shown
# T1 sequence: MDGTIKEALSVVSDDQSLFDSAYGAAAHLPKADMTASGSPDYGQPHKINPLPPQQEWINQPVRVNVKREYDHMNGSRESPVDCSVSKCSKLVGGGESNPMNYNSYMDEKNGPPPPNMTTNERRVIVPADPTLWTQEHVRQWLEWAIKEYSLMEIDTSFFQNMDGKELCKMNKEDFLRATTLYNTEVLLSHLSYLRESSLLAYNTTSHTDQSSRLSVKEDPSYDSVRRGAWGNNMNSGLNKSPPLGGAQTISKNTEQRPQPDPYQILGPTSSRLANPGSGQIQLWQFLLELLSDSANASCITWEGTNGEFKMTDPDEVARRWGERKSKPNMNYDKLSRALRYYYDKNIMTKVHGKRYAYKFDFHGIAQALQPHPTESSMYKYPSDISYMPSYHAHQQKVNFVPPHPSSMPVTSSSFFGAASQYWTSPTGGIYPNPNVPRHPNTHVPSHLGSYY
# Method in brief: (§1)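 Human transcription factors fused to GST were expressed in yeast, captured on glutathione beads, given DNA barcodes and pooled with a GST-only negative control. Pools were incubated with 200 nmole of a 16-mer random double-stranded DNA library in Tris/NaCl/DTT/glycerol buffer at room temperature for 30 min. They were then washed, crosslinked with 0.1% formaldehyde, proximity-ligated (BsaI/T4 ligase, 1 h, 37 °C), PCR-amplified and sequenced on an Illumina NextSeq500. Binding signal is each 6-mer's read frequency for a factor divided by its frequency for the GST control.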
# ELK1 = molecular target: T2, ELK1 (Homo sapiens, UniProt P19419 1-428); details: protein: recombinant; tags: N-terminal GST; dsDNA, one strand shown
# T2 sequence: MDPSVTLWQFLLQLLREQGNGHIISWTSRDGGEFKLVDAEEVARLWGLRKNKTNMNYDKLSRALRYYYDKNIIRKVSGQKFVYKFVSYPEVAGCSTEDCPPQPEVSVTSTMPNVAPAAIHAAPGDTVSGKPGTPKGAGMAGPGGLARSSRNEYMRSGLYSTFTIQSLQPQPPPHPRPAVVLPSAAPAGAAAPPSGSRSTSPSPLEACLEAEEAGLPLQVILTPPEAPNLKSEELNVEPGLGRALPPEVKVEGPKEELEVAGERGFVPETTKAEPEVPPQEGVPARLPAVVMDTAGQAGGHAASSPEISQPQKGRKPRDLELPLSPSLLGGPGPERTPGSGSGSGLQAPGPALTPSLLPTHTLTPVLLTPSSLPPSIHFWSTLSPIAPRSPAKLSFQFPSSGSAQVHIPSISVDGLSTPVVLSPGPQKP
# Method in brief: as §1
# GABPA = molecular target: T3, GABPA (Homo sapiens, UniProt Q06546 1-454); details: protein: recombinant; tags: N-terminal GST; dsDNA, one strand shown
# T3 sequence: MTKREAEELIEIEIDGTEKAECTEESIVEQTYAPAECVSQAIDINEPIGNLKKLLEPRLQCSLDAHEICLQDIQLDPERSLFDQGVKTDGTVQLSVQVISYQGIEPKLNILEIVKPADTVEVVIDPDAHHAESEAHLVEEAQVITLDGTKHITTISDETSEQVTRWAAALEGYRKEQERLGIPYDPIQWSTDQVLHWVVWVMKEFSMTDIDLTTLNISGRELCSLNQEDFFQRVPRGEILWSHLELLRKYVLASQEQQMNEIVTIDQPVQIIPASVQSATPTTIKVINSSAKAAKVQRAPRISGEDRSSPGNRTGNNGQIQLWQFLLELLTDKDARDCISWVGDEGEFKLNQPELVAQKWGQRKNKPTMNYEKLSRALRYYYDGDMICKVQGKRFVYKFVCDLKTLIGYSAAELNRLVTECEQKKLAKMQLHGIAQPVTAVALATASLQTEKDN
# Method in brief: as §1
# ERG = molecular target: T4, ERG (Homo sapiens, UniProt P11308 1-479); details: protein: recombinant; tags: N-terminal GST; dsDNA, one strand shown
# T4 sequence: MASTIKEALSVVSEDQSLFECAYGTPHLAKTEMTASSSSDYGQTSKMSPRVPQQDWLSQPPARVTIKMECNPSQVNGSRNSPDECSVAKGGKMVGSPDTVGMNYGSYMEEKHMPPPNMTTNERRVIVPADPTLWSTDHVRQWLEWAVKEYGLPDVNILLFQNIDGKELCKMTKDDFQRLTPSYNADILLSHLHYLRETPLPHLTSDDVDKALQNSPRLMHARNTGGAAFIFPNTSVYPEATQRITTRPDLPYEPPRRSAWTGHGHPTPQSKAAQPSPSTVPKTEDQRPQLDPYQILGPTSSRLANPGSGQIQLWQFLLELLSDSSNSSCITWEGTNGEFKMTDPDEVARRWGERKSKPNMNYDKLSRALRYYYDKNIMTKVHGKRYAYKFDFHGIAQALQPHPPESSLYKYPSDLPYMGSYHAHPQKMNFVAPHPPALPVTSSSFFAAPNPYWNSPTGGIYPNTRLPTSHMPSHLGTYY
# Method in brief: as §1
# ELF1 = ELF1 (Homo sapiens, UniProt P32519 1-619); details: protein: recombinant; tags: N-terminal GST; dsDNA, one strand shown
# ELF1, sequence (P32519 whole entry): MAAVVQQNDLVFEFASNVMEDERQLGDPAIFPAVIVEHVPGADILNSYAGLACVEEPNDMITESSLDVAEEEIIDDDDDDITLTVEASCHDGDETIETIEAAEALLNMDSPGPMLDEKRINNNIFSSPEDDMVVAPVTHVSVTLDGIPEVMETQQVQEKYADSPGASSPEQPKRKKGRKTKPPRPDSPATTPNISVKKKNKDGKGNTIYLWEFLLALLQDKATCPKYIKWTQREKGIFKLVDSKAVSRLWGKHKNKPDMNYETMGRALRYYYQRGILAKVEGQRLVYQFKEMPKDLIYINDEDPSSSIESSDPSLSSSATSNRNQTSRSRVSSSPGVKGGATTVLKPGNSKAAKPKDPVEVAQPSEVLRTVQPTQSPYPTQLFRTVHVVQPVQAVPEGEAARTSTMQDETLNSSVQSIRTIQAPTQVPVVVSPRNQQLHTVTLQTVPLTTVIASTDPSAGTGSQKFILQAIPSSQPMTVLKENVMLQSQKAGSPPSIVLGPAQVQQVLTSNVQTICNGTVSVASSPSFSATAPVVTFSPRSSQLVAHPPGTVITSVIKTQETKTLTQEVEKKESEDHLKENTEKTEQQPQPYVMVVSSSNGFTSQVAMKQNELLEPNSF
# Method in brief: as §1
# EHF = molecular target: T5, EHF (Homo sapiens, UniProt Q9NZC4 1-300); details: protein: recombinant; tags: N-terminal GST; dsDNA, one strand shown
# T5 sequence: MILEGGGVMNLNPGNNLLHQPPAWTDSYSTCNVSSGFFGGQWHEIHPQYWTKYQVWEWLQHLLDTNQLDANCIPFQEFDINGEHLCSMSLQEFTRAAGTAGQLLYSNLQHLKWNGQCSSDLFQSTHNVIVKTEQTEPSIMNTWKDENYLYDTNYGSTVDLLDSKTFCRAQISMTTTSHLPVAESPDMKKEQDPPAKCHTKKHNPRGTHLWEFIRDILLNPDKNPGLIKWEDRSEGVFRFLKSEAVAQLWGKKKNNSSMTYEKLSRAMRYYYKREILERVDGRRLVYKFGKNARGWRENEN
# Method in brief: as §1
# SPI1 = SPI1 (Homo sapiens, UniProt P17947 1-270); details: protein: recombinant; tags: N-terminal GST; dsDNA, one strand shown
# Method in brief: as §1
# SPIB = SPIB (Homo sapiens, UniProt Q01892 1-262); details: protein: recombinant; tags: N-terminal GST; dsDNA, one strand shown
# SPIB, sequence (Q01892 whole entry): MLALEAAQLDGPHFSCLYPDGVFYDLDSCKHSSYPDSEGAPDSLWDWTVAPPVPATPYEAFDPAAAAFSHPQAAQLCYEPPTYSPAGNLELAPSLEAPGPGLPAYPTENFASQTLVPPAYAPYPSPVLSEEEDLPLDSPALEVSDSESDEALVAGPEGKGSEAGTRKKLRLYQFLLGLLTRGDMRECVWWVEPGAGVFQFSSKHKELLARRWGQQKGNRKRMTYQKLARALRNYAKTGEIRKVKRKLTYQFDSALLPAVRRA
# Method in brief: as §1
# ELK3 = molecular target: T6, ELK3 (Homo sapiens, UniProt P41970 1-407); details: protein: recombinant; tags: N-terminal GST; dsDNA, one strand shown
# T6 sequence: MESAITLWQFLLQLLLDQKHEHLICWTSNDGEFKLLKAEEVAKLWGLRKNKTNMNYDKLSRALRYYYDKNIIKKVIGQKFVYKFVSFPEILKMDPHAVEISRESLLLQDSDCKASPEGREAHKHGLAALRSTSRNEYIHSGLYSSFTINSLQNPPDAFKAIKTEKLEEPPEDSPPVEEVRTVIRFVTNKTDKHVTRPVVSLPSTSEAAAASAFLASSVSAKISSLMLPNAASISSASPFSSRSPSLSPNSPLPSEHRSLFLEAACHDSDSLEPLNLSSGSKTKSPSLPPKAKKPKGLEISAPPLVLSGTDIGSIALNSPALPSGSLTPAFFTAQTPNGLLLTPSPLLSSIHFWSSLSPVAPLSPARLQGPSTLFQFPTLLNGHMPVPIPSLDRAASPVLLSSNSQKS
# Method in brief: as §1
# FEV = molecular target: T7, FEV (Homo sapiens, UniProt Q99581 1-238); details: protein: recombinant; tags: N-terminal GST; dsDNA, one strand shown
# T7 sequence: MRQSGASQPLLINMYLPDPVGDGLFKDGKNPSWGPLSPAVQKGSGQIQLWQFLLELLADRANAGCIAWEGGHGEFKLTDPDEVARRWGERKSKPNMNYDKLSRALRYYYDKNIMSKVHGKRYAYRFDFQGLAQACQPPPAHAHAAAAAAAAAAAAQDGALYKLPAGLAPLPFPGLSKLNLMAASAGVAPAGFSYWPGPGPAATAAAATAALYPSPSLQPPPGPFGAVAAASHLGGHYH
# Method in brief: as §1
# ETV5 = ETV5 (Homo sapiens, UniProt P41161 1-510); details: protein: recombinant; tags: N-terminal GST; dsDNA, one strand shown
# ETV5, sequence (P41161 whole entry): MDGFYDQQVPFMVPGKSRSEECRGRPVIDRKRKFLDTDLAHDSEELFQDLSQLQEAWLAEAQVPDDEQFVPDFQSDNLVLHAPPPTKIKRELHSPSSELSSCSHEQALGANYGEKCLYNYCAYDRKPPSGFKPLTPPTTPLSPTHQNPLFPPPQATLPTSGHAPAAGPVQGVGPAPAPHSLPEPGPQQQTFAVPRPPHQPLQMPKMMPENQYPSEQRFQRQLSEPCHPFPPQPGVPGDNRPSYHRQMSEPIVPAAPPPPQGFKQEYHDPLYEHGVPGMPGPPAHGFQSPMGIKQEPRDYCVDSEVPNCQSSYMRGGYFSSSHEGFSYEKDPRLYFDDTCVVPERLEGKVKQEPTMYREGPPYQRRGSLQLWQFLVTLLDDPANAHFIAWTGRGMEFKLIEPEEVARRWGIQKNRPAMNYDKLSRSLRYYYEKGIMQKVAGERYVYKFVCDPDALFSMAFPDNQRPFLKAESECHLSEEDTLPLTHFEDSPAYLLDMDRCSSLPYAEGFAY
# Method in brief: as §1
# HSF1 = HSF1 (Homo sapiens, UniProt Q00613 1-529); details: protein: recombinant; tags: N-terminal GST; chain copies: 3; dsDNA, one strand shown
# HSF1, sequence (Q00613 whole entry): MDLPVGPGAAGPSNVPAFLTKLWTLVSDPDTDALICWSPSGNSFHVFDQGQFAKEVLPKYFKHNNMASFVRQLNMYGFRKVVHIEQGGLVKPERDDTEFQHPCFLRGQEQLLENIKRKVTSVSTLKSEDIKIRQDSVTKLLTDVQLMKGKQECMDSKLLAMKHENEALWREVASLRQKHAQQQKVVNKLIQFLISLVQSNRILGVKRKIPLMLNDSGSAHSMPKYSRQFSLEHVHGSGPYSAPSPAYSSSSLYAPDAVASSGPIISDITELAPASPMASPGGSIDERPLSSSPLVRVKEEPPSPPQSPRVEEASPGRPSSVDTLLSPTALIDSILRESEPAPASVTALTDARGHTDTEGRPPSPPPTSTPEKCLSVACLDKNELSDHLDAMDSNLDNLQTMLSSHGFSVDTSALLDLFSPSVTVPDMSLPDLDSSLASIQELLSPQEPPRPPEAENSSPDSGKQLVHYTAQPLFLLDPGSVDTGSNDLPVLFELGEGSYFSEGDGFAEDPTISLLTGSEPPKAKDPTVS
# Method in brief: as §1
# SPIC = molecular target: T8, SPIC (Homo sapiens, UniProt Q8N5J4 1-248); details: protein: recombinant; tags: N-terminal GST; dsDNA, one strand shown
# T8 sequence: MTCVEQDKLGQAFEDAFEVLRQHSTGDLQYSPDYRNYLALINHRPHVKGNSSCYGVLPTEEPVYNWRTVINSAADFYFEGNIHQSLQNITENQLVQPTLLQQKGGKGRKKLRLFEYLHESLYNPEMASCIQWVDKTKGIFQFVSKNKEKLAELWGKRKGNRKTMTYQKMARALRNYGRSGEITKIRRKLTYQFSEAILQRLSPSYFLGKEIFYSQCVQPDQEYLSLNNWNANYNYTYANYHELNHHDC
# Method in brief: as §1
# ELF4 = ELF4 (Homo sapiens, UniProt Q99607 1-663); details: protein: recombinant; tags: N-terminal GST; dsDNA, one strand shown
# ELF4, sequence (Q99607 whole entry): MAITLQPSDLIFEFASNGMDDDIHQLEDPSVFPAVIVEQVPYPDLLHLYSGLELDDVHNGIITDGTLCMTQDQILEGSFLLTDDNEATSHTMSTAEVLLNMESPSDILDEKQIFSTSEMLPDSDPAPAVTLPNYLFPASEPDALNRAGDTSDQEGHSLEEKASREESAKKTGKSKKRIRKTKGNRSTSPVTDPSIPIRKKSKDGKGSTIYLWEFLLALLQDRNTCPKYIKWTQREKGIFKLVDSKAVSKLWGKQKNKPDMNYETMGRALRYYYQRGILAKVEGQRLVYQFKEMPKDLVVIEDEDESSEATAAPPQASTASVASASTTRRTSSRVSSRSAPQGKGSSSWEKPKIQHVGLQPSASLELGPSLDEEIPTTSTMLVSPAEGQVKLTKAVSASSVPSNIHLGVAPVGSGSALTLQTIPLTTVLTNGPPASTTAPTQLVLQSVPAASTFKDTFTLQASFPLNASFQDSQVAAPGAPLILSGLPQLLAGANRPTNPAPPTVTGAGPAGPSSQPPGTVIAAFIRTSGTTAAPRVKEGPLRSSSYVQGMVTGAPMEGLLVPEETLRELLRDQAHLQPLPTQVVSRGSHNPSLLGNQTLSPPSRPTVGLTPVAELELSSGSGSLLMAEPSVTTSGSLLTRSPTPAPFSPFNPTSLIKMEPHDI
# Method in brief: as §1
# ELK4 = molecular target: T9, ELK4 (Homo sapiens, UniProt P28324-2 1-405); details: protein: recombinant; tags: N-terminal GST; dsDNA, one strand shown
# T9 sequence: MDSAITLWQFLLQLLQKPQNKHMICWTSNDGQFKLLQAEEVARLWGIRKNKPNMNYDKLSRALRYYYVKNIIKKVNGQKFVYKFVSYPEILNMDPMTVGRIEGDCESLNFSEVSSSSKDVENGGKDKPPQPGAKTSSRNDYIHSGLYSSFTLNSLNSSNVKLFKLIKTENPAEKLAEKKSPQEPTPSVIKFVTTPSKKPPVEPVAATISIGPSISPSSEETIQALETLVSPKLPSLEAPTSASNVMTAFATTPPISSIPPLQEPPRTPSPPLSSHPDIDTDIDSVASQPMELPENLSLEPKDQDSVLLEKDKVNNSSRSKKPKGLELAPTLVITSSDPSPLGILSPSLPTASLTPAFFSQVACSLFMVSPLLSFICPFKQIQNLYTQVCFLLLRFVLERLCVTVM
# Method in brief: as §1
# ETV2 = molecular target: T10, ETV2 (Homo sapiens, UniProt O00321 1-342); details: protein: recombinant; tags: N-terminal GST; dsDNA, one strand shown
# T10 sequence: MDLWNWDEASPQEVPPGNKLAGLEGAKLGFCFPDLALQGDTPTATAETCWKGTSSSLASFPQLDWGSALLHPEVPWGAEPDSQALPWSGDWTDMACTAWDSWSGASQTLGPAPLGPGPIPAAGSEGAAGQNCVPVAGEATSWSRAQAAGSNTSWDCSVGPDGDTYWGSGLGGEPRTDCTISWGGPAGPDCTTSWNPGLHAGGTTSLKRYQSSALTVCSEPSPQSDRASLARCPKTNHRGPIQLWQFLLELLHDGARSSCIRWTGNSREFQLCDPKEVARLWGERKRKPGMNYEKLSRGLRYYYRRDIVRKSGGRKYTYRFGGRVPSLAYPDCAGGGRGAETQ
# Method in brief: as §1
# ELF3 = molecular target: T11, ELF3 (Homo sapiens, UniProt P78545 1-371); details: protein: recombinant; tags: N-terminal GST; dsDNA, one strand shown
# T11 sequence: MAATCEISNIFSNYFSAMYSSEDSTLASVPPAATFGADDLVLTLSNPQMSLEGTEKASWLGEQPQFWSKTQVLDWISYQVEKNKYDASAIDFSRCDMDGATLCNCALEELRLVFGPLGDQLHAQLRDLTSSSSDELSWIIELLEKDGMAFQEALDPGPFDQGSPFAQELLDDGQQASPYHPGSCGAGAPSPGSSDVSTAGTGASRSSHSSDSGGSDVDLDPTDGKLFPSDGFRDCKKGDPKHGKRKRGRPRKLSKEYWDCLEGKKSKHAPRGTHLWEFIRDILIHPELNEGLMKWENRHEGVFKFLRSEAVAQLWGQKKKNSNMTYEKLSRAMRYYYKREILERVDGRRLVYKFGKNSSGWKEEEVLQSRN
# Method in brief: as §1
# CRX = CRX (Homo sapiens, UniProt O43186 1-299); details: protein: recombinant; tags: N-terminal GST; dsDNA, one strand shown
# CRX, sequence (O43186 whole entry): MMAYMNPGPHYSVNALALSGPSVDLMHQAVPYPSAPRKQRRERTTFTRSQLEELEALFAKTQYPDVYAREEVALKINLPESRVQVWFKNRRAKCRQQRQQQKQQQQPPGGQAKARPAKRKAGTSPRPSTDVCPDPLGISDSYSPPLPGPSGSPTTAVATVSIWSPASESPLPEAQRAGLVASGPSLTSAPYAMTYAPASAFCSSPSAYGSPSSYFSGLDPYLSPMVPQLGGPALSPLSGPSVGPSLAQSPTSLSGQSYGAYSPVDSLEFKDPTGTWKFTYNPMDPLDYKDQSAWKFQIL
# Method in brief: as §1
# ETV1 = ETV1 (Homo sapiens, UniProt P50549 1-477); details: protein: recombinant; tags: N-terminal GST; dsDNA, one strand shown
# ETV1, sequence (P50549 whole entry): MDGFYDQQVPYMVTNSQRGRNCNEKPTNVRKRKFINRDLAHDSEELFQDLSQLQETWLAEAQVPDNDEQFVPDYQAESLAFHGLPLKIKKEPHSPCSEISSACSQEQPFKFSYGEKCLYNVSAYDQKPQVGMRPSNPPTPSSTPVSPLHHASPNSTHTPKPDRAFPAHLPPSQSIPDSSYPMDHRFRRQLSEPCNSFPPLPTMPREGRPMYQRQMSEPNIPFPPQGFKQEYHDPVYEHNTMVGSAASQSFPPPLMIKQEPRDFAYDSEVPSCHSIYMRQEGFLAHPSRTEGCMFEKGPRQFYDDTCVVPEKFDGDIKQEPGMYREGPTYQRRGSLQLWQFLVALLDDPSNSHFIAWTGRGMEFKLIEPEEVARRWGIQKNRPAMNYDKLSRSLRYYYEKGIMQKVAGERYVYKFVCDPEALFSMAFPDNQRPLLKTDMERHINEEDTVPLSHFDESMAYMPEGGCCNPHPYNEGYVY
# Method in brief: as §1
sequence,measurement,setting,value
TACCAT,binding signal,FLI1,"1.22 fold enrichment (6-mer frequency, TF over GST control)"
same,binding signal,ELK1,"1.09 fold enrichment (6-mer frequency, TF over GST control)"
same,binding signal,GABPA,"1.19 fold enrichment (6-mer frequency, TF over GST control)"
same,binding signal,ERG,"1.17 fold enrichment (6-mer frequency, TF over GST control)"
same,binding signal,ELF1,"1.23 fold enrichment (6-mer frequency, TF over GST control)"
same,binding signal,EHF,"1.11 fold enrichment (6-mer frequency, TF over GST control)"
same,binding signal,SPI1,"1.15 fold enrichment (6-mer frequency, TF over GST control)"
same,binding signal,SPIB,"1.21 fold enrichment (6-mer frequency, TF over GST control)"
same,binding signal,ELK3,"1.21 fold enrichment (6-mer frequency, TF over GST control)"
same,binding signal,FEV,"1.14 fold enrichment (6-mer frequency, TF over GST control)"
same,binding signal,ETV5,"1.13 fold enrichment (6-mer frequency, TF over GST control)"
same,binding signal,HSF1,"1.14 fold enrichment (6-mer frequency, TF over GST control)"
same,binding signal,SPIC,"1.11 fold enrichment (6-mer frequency, TF over GST control)"
same,binding signal,ELF4,"1.22 fold enrichment (6-mer frequency, TF over GST control)"
same,binding signal,ELK4,"1.27 fold enrichment (6-mer frequency, TF over GST control)"
same,binding signal,ETV2,"1.15 fold enrichment (6-mer frequency, TF over GST control)"
same,binding signal,ELF3,"1.16 fold enrichment (6-mer frequency, TF over GST control)"
same,binding signal,CRX,"1.23 fold enrichment (6-mer frequency, TF over GST control)"
same,binding signal,ETV1,"1.2 fold enrichment (6-mer frequency, TF over GST control)"
